# Results filed as inconclusive are left out. A call without a number means that no potency is given here. Values without a mark were called inactive. Activity calls are given as the source filed them. The call rests on the fitted dose curve; in most records, active means well fitted cell-killing curve with a large enough effect in the repeat runs; inconclusive means weak or mixed curves, or effect the other way; inactive means flat fitted curve, though single readings scatter.
# Test: qHTS assay to identify small molecule agonists of the TGF-beta/Smad signaling pathway - cell viability counter screen (AID 1346829); further: top concentration of the series differs between compounds; nearly all actives have a fitted effect of over 45% in size
# Settings: SBE-bla HEK293T viability, CellTiter-Glo luminescence, 5 h; series mostly up to 76.8 µM
# From the text: National Center for Advancing Translational Sciences [NCATS]
# NIH Chemical Genomics Center [NCGC]
# U.S. Environmental Protection Agency [EPA]
# National Institutes of Environmental Health Sciences [NIEHS]
# National Toxicology Program [NTP]
# U.S. Food and Drug Administration [FDA]
# Transforming growth factor beta (TGF-beta) superfamily consists of a large number of structurally related dimeric proteins that act as hormones or local mediators in regulating a wide range of biological functions. This superfamily includes TGF-betas themselves, the bone morphogenetic proteins (BMPs) and the activins. These ligands induce oligomerization of serine/threonine receptor kinases and phosphorylate the cytoplasmic signaling molecules of Smad protein family. CellSensor SBE-bla HEK 293T cell line (Life Technologies, Carlsbad, CA), responsive to TGF-beta was used to screen Tox21 10K compound library for identification of agonists/antagonists of the Smad signaling pathway. This cell line contains a beta-lactamase reporter gene under control of the Smad binding element (SBE) stably integrated into HEK 293T cells. Also cytotoxicity of the compounds was tested in parallel by measuring the cell viability using CellTiter-Glo assay system in the same wells.
# Tox21 Assay Protocol Summary:
# SBE-bla HEK 293T cells were dispensed at 4,000/well in 6 uL of assay medium into black wall/clear-bottom 1536-well plates using a Multidrop Combi (ThermoFisher Scientific, Waltham, MA) dispenser. After the assay plates were incubated at 37 C and 5% CO2 for an overnight, 23 nL of compounds dissolved in DMSO, positive controls or DMSO only was transferred to the assay plate by a Pintool station (Kalypsys, San Diego, CA). The assay plates were incubated at 37 C and 5% CO2 for 5 hr. One uL of LiveBLAzer B/G FRET substrate (Life Technologies) was added using a Flying Reagent Dispenser (FRD, Aurora Discovery, San Diego, CA) and the plates were incubated at room temperature for 2 hr. Fluorescence intensity (405 nm excitation, 460 nm and 530 nm emissions) was measured using an Envision plate reader (PerkinElmer, Shelton, CT). For cytotoxicity read, 4 uL of CellTiter-Glo reagent (Promega Corporation, Madison, WI) was added to each well of the assay plates using FRD. After 30min incubation at room temperature, the luminescence intensity was measured using ViewLux plate reader (PerkinElmer).
Structure (SMILES),Potency,"activity change, negative = cytotoxicity"
BrC(Br)C(Br)Br,inactive,–
CC12CC3CC(C)(C1)CC(N)(C3)C2,inactive,–
Nc1ccc(F)cc1,inactive,–
O=C1OC(=O)c2c(Br)c(Br)c(Br)c(Br)c21,inactive,–
CC1=C2[C@@H]([C@H](C)CC[C@H]2/C=C(\C)C(=O)O)[C@H](O)C1,inactive,–
OCC(CO)n1cnc(-c2ccc(F)cc2)c1-c1ccnc(Oc2ccccc2)n1,inactive,–
C=CC(=O)O,inactive,–
CC(=O)NCCO,inactive,–
CCCCCCCCCCCCCCN(C)C,–,4.77% [at 15.8 µM]
NC(=O)c1ccccc1[N+](=O)[O-],inactive,–
Oc1cccc2[nH]ccc12,inactive,–
CN=C(N)NC(=O)Nc1c(C)cccc1C,inactive,–
CCCCC(CC)COS(=O)(=O)O (stereo not given),inactive,–
CCC(C)(C)C(=O)O,inactive,–
Cc1ccc2nc(N)[nH]c(=O)c2c1Sc1ccncc1,inactive,–
CCCCCCC(O)CCCCCCCCCCC(=O)OC (stereo not given),inactive,–
C=C(C)c1ccccc1,inactive,–
COc1cc(S(=O)(=O)Nc2ccccc2)c(OC)cc1N,inactive,–
O=P(O)(O)Oc1ccccc1,inactive,–
C=C(C)C(=O)OCCC(F)(F)C(F)(F)C(F)(F)C(F)(F)C(F)(F)C(F)(F)F,inactive,–

Structure (SMILES),Potency,"activity change, negative = cytotoxicity"
O=C(/C=C/c1ccc([N+](=O)[O-])cc1)c1ccccc1,inactive,–
COc1ccc(-n2nc(C(F)F)cc2-c2ccc(S(C)=O)cc2)cc1 (stereo not given),inactive,–
COC(=O)CC(C(C)=O)C(=O)OC (stereo not given),inactive,–
COc1cc(NC(C)CCCN)c2ncccc2c1 (stereo not given),inactive,–
CCOC(=O)C(C)O (stereo not given),inactive,–
Cc1c[nH]c2ccccc12,inactive,–
CCOCCC(=O)OCC,inactive,–
Cc1cc(CCCOc2c(C)cc(-c3noc(C(F)(F)F)n3)cc2C)on1,inactive,–
Cc1ccc2c(c1[N+](=O)[O-])C(=O)c1ccccc1C2=O,inactive,–
CC(=O)C(=O)CC(C)C,inactive,–
O=C(O)c1cccc(Oc2ccccc2)c1,inactive,–
CC(O)Cn1cnc2c1c(=O)n(C)c(=O)n2C (stereo not given),inactive,–
CSCC[C@H](NC(=O)[C@H](Cc1c[nH]c2ccccc12)NC(=O)CCNC(=O)OC(C)(C)C)C(=O)N[C@@H](CC(=O)O)C(=O)N[C@@H](Cc1ccccc1)C(N)=O,inactive,–
COC(=O)C1=C(C)NC(C)=C(C(=O)OC(C)(C)CN(C)CCC(c2ccccc2)c2ccccc2)C1c1cccc([N+](=O)[O-])c1 (stereo not given),inactive,–
O=C(c1ccccc1)c1ccc(O)cc1,inactive,–
CC/C=C\C/C=C\C/C=C\CCCCCCCC(=O)OCC,inactive,–
COc1ccc(-c2cc(=S)ss2)cc1,inactive,–
CCCCCCCC(=O)OCCCCCC,inactive,–
CCCOC(=O)c1c(Cl)c(Cl)c(Cl)c(Cl)c1C(=O)OCCC,inactive,–
CCCCCCCCCCCC(=O)OCC(O)CO (stereo not given),inactive,–

# Reference: PubChem BioAssay (Tox21)
